The text below walks through data of PubChem BioAssay (NCI).

The panel holds about 83,000 compounds, 20% with a hit somewhere; the sample as a whole holds those more often.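 Note: values are percent growth. 100 is the growth of untreated cells, values between 100 and 0 indicate rising inhibition; between -100 and 0 indicates cell death.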 Values without a mark were called inactive. Activity calls are given as the source filed them. How the source made its calls: active means growth percent below 10; inactive means the rest.

Some test systems named below: NCI-H23 lung; NCI-H226 lung; NCI-H322M lung; HOP-62 NSCLC; NCI-H460 lung; HOP-92 NSCLC; NCI-H522 lung; A549/ATCC NSCLC; 786-0 renal; COLO 205 colon.
What all share (assay): NCI-60 one-dose screen, 48 h (100 = growth as untreated, 0 = no growth, -100 = all killed)
What all share (details): 10 µM unless noted

On to `O=C1Nc2ccc(Br)cc2C12Oc1ccccc1C1CC(c3ccc(F)cc3)=NN12` (stereo not given), for which the growth in the assay with NCI-H23 lung was 89%; with NCI-H226 lung, 83.1%; in the assay on NCI-H322M lung, 96.3%; in the assay with HOP-62 NSCLC, 104%; with NCI-H460 lung, 98.5%; in the assay on HOP-92 NSCLC, 109%. Also, the growth in the assay on NCI-H522 lung was 81%; in the assay on A549/ATCC NSCLC, 91%; in the assay with 786-0 renal it was 105%; with COLO 205 colon it was 109%.
On to `COc1cc(-c2nc(C(=O)NCC(=O)NO)nn2-c2ccc(Cl)cc2)cc(OC)c1OC`, for which the growth in the assay with NCI-H23 lung was 97.1%; with NCI-H226 lung, 91.8%; in the assay with NCI-H322M lung, 118%; in the assay on HOP-62 NSCLC, 93.6%; with NCI-H460 lung, 107%; with HOP-92 NSCLC, 86.5%. Also, the growth in the assay with NCI-H522 lung was 86.8%; in the assay on A549/ATCC NSCLC it was 90.1%; in the assay with 786-0 renal, 101%; in the assay with COLO 205 colon, 103%.
Consider `Clc1ccc2c(NCCNc3nc(N4CCOCC4)nc4ccccc34)ccnc2c1`, for which the growth with NCI-H23 lung is 44%; in the assay on NCI-H226 lung, -22.5% (active); with NCI-H322M lung it was 15.9%; in the assay on HOP-62 NSCLC, -37.1% (active); with NCI-H460 lung, -29.3% (active); in the assay on HOP-92 NSCLC, -41.6% (active). Besides, the growth in the assay on NCI-H522 lung is -70.6% (active); with A549/ATCC NSCLC, 5.31% (active); in the assay with 786-0 renal, -39.9% (active); in the assay with COLO 205 colon, -67.5% (active).
On to `COc1ccc2c(c1)c(-c1nonc1-c1cn(C)c3ccccc13)cn2C`, for which the growth with NCI-H23 lung was 27.9%; in the assay on NCI-H226 lung it was 27.3%; in the assay on NCI-H322M lung, 42.2%; in the assay with HOP-62 NSCLC, 33.1%; in the assay on NCI-H460 lung it was 16.3%; in the assay with HOP-92 NSCLC it was 47.8%. In addition, the growth was 9.96% (active) with NCI-H522 lung, 30.3% with A549/ATCC NSCLC, 44.2% in the assay on 786-0 renal and 17.7% in the assay with COLO 205 colon.
For `O=C1OC(c2ccccc2)C(O)=C1c1ccccc1` (stereo not given), the growth in the assay with NCI-H23 lung was 115%; in the assay on NCI-H226 lung, 100%; with NCI-H322M lung, 130%; with HOP-62 NSCLC, 122%; in the assay with NCI-H460 lung, 113%; in the assay with HOP-92 NSCLC, 96.4%. Besides, the growth is 110% in the assay on NCI-H522 lung, 86.6% with A549/ATCC NSCLC, 116% in the assay with 786-0 renal and 120% with COLO 205 colon.
With `COc1ccc(Nc2nc(SC)nc(-c3cccc([N+](=O)[O-])c3)c2C#N)cc1`, the growth was 73.6% in the assay on NCI-H23 lung; 18.3% with NCI-H226 lung; 65.8% in the assay with NCI-H322M lung; 44.5% in the assay with HOP-62 NSCLC; 30.4% in the assay on NCI-H460 lung; 61.3% in the assay on HOP-92 NSCLC. Also, the growth in the assay with NCI-H522 lung was 80.8%; in the assay with A549/ATCC NSCLC, 31.4%; in the assay on 786-0 renal, 21.8%; in the assay on COLO 205 colon, 81.5%.
`Cc1[nH]c(-c2ccc3cc[nH]c3c2)c2c1C(=O)CCCC2`: the growth with NCI-H23 lung is 49.3%; in the assay on NCI-H226 lung, 52.4%; in the assay on NCI-H322M lung, 50.4%; with HOP-62 NSCLC it was 32.3%; with NCI-H460 lung it was 66.8%; with HOP-92 NSCLC, 37.1%. The growth was 37% in the assay with NCI-H522 lung, 51.9% with A549/ATCC NSCLC, 50.5% with 786-0 renal and 40.6% in the assay on COLO 205 colon.
Turning to `COc1ccc(C2Nc3c(c(C(C)(C)C)nn3-c3ccccc3)C(=O)CS2)cc1` (stereo not given), the growth in the assay on NCI-H23 lung was 99.6%; in the assay with NCI-H226 lung it was 98.2%; in the assay on NCI-H322M lung, 104%; with HOP-62 NSCLC, 106%; in the assay on NCI-H460 lung, 106%; in the assay with HOP-92 NSCLC, 91.7%. Also, the growth in the assay on NCI-H522 lung was 84.5%; in the assay on A549/ATCC NSCLC, 89.3%; in the assay on 786-0 renal, 113%; with COLO 205 colon, 103%.
As to `C(=C\c1nccc2c1[nH]c1ccccc12)/c1ccccc1`, the growth in the assay on NCI-H23 lung was 34.3%; with NCI-H226 lung, 51.6%; with NCI-H322M lung, 29.9%; with HOP-62 NSCLC, 40.7%; with NCI-H460 lung, 4.91% (active); with HOP-92 NSCLC, 45.4%. For the same compound, the growth is 4.33% (active) in the assay with NCI-H522 lung, 21.4% with A549/ATCC NSCLC, 35.8% in the assay with 786-0 renal and 3.43% (active) with COLO 205 colon.
As to `c1ccc(-c2cc3n4c(-c5ccccc5)nn(-c5ccccc5)c4cnc-3n2)cc1`, the growth is 58.1% with NCI-H23 lung; 73.4% in the assay with NCI-H226 lung; 23.6% in the assay with NCI-H322M lung; 102% with HOP-62 NSCLC; 54.9% with NCI-H460 lung; 51.2% in the assay with HOP-92 NSCLC. Moreover, the growth was 9.2% (active) with NCI-H522 lung, 31.3% with A549/ATCC NSCLC, 75.5% in the assay with 786-0 renal and 75.1% in the assay on COLO 205 colon.
As to `COc1cc2c(cc1-c1c(C)noc1C)ncc1nc(C3CCC(F)(F)CC3)n([C@H](C)COC(F)F)c12`, the growth with NCI-H23 lung is 60.1%; with NCI-H226 lung, 51.1%; with NCI-H322M lung it was 42.6%; with HOP-62 NSCLC, 36.9%; in the assay with NCI-H460 lung it was 56.4%; with HOP-92 NSCLC, 32%. In addition, the growth in the assay with NCI-H522 lung was 30.3%; in the assay on A549/ATCC NSCLC, 40%; in the assay with 786-0 renal, 46.9%; in the assay with COLO 205 colon, 25.1%.
For `COc1cc(/C=C/C(=O)c2cccnc2Nc2ccc(F)cc2)cc(OC)c1OC`, the growth is 40.2% in the assay with NCI-H23 lung; 43% in the assay with NCI-H226 lung; 103% in the assay on NCI-H322M lung; 43.6% in the assay with HOP-62 NSCLC; 22.5% in the assay with NCI-H460 lung; 37.7% with HOP-92 NSCLC. In addition, the growth with NCI-H522 lung was 29.7%; in the assay with A549/ATCC NSCLC, 32.9%; in the assay with 786-0 renal, 70.3%; in the assay on COLO 205 colon, 83.9%.
Consider `CC(=O)NCC1c2c(n(C)c3c(Cl)c(Cl)ccc23)C(=O)NC1(C)C` (stereo not given), for which the growth with NCI-H23 lung is 90.3%; with NCI-H226 lung, 97.1%; in the assay on NCI-H322M lung, 91.9%; in the assay on HOP-62 NSCLC, 88.2%; in the assay on NCI-H460 lung it was 96.6%; in the assay on HOP-92 NSCLC, 90.6%. In addition, the growth in the assay on NCI-H522 lung is 92.8%; in the assay with A549/ATCC NSCLC, 94.4%; with 786-0 renal it was 100%; with COLO 205 colon, 113%.
